CRFR2-BP ag: CRF-BP/CRF-R2 complex agonism; actives 0.46% (n = 350,000); HEK293 CRF-R2/CRF-BP, calcium dye fluorescence (FLIPR); percent of saturating CRF peptide response; activation, % at 13.2 µM; AID 588473;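 active means activation of at least 50%, plus an integration ratio under a set limit after plate pattern correction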;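 further: plate controls were neutral control wells without compound for no effect and CRF at EC100 for full effect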
FAS-TE inh: blocks the thioesterase domain of human fatty acid synthase | inhibition, % at 15 µM | P49327 | recombinant FAS-TE, OMFH fluorogenic substrate, fluorescence endpoint | AID 602261 | actives 0.67% (n = 360,000);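 active means compounds whose normalised, plate-corrected inhibition of enzyme fluorescence in the single-dose primary screen is 50% or more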;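 further: 0% = DMSO with enzyme and 100% = substrate without enzyme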
Target sequence (P49327 whole entry, looked up, the tested form may be a part): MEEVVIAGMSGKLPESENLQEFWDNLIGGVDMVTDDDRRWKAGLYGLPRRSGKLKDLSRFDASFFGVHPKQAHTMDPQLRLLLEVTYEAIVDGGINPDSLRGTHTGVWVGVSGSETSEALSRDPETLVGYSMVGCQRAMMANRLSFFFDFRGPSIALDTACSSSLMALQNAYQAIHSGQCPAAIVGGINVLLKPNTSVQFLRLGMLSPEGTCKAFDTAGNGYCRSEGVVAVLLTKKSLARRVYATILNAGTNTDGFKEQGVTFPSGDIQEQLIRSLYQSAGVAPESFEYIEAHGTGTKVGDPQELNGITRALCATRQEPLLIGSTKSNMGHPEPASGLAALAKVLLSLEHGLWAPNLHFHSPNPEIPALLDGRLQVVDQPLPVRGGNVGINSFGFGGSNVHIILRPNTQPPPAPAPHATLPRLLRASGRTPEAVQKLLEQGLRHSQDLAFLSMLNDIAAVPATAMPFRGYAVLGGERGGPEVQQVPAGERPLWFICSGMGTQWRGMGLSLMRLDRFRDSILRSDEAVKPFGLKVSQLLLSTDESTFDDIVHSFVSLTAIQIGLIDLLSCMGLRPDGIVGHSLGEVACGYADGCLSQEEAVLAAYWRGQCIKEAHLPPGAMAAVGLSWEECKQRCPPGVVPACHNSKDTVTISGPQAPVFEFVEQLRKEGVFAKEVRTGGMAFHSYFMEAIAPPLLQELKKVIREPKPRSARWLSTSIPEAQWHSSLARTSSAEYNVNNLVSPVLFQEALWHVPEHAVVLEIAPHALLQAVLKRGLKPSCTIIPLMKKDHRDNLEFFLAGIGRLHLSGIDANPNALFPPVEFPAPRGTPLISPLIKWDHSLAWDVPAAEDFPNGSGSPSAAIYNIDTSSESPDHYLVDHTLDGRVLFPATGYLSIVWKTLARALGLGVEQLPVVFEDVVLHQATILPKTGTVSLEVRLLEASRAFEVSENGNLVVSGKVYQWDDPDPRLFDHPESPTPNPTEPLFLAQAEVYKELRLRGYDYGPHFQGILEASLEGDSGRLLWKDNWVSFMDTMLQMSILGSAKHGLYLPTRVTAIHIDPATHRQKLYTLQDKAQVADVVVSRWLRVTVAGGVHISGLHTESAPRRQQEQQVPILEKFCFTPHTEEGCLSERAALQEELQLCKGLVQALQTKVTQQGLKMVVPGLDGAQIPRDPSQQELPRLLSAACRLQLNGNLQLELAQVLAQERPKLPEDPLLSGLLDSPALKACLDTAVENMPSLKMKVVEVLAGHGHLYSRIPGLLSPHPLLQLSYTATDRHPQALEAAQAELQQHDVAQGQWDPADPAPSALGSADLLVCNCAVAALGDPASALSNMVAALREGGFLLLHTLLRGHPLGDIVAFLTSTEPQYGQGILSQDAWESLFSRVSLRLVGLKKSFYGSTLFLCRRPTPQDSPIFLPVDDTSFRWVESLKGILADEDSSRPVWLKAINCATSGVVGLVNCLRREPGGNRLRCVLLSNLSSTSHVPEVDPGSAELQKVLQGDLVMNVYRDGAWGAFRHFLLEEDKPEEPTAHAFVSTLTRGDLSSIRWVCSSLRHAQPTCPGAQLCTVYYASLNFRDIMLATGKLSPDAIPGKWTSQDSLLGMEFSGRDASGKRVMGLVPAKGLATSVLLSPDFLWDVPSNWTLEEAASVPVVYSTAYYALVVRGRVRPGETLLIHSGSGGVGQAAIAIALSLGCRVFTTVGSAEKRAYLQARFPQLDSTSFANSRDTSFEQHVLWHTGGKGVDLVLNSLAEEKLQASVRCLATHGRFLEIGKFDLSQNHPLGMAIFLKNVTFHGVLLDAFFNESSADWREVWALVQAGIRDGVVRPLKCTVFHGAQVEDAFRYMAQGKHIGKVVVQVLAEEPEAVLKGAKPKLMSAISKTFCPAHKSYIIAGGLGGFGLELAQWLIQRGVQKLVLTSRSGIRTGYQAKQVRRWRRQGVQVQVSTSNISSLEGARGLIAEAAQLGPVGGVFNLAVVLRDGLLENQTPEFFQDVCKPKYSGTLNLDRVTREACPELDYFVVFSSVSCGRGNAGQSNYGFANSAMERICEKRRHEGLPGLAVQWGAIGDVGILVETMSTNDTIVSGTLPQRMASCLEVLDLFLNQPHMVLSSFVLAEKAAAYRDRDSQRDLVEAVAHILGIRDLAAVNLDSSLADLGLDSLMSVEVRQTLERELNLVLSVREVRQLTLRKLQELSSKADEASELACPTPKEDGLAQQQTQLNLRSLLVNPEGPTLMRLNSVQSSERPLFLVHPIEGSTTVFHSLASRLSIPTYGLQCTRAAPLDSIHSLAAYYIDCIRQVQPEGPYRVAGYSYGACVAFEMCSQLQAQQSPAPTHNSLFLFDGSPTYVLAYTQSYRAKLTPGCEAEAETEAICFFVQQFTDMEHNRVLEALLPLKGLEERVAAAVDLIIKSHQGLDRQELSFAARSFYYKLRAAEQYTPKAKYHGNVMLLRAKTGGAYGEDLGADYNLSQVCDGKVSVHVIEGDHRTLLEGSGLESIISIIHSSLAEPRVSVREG
aDG glyco up: increases alpha dystroglycan glycosylation | Pro5-aDG cells, alpha-DG glycosylation AlphaScreen (IIH6); 0% Pro5, 100% B10-LARGE cell signal | activation, % at 10 µM | actives 0.22% (n = 360,000);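 active means activation of at least 8% versus controls, or a plate z-score of at least 8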;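 further: Pro5 are CHO cells carrying HIG-tagged alpha-DG that lacks glycosylation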
CRFR2-BP antag: antagonists of CRF-binding protein/CRF-R2 receptor complex; HEK293 CRF-R2/CRF-BP, CRF-induced calcium fluorescence; inhibition, % at 11.8 µM; actives 0.59% (n = 350,000);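 active means inhibition of the ligand-induced calcium signal above about 50% at the single tested concentration, limit read from the data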
PfG6PD inh: PfG6PD (Plasmodium falciparum) enzyme inhibition; PfGluPho enzyme, NADPH resazurin-diaphorase fluorescence; actives 0.78% (n = 350,000); inhibition, % at 20 µM;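 active means inhibition reaching at least a set limit at 20 µM in the primary screen, cut at about 59% in these data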;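 further: 0% = DMSO wells with substrate and 100% = DMSO wells lacking glucose-6-phosphate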
Cardio protect: protects H9c2 cardiomyocytes from peroxide injury; H2O2 injury protection, ATPLite, 2 h; protection from H2O2 cell death, % at 20 µM; actives 0.63% (n = 360,000); AID 588492;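 active means compounds giving at least 50% protection of heart cells from peroxide-induced death in the single-dose screen, raw or plate-pattern-corrected value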;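 further: 0% = DMSO wells with peroxide and 100% = DMSO wells without peroxide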
FAS-TE inh conf: confirmation of human fatty acid synthase thioesterase inhibitors | shares compounds with FAS-TE inh | recombinant FAS-TE, OMFH fluorogenic substrate, fluorescence | inhibition, % at 15 µM | actives 45% (n = 2,300);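 active means compounds inhibiting the enzyme by at least 50% at 15 µM in any one of the replicates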;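 further: 0% = enzyme with DMSO only and 100% = wells lacking enzyme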
An asterisk follows results filed as active. This is a sample that favours compounds with a hit; in the whole collection about 3.2% have one here.

Screening COc1ccc(F)cc1-c1cc(C(=O)NCc2ccc(C(F)(F)F)cc2)[nH]n1 returned FAS-TE inh 53*, aDG glyco up 0, Cardio protect -2 and FAS-TE inh conf 13.
Screening Cc1c(Cl)c([N+](=O)[O-])nn1CCCC(=O)NC1CCCCC1 returned CRFR2-BP ag 1, FAS-TE inh 18, aDG glyco up 0, CRFR2-BP antag -8, PfG6PD inh 13 and Cardio protect 3.
Screening Cc1ccc(C2CC(c3ccc(Br)cc3)=NN2C(=O)CSC2=NN3CCCC(=O)N=C3S2)cc1 (stereo unspecified) returned CRFR2-BP ag 1, FAS-TE inh 54*, aDG glyco up 0, CRFR2-BP antag -8, PfG6PD inh -4, Cardio protect -4 and FAS-TE inh conf 10.
`Cc1ccc(C(=O)NCCSC(C)(C)C)cc1[N+](=O)[O-]` gave CRFR2-BP ag -2, FAS-TE inh 56*, aDG glyco up 0, CRFR2-BP antag 2, PfG6PD inh 5, Cardio protect -9 and FAS-TE inh conf 56*.
`CCCCCN(C(=O)COC(=O)CSc1ccc([N+](=O)[O-])cc1)c1c(N)n(CCCC)c(=O)[nH]c1=O` gave CRFR2-BP ag 2, FAS-TE inh 58*, aDG glyco up 0, CRFR2-BP antag -10, PfG6PD inh -32, Cardio protect 3 and FAS-TE inh conf 22.
COc1ccc(CNCc2cc3c(C(C)(C)C)nn(-c4ccccc4)c3[nH]c2=O)cc1 was read as CRFR2-BP ag 0, FAS-TE inh -18, aDG glyco up 0, CRFR2-BP antag -23, PfG6PD inh -3 and Cardio protect 18.
Screening Cc1cc(C)c(C(=O)COC(=O)c2cc([N+](=O)[O-])ccc2N2CCOCC2)cc1C returned CRFR2-BP ag 4, FAS-TE inh 57*, aDG glyco up 0, CRFR2-BP antag 13, PfG6PD inh 19, Cardio protect -1 and FAS-TE inh conf 33.
CCSc1nnc(Nc2ccccc2)s1 was read as CRFR2-BP ag -1, FAS-TE inh 3, aDG glyco up 0, CRFR2-BP antag -39, PfG6PD inh -5 and Cardio protect -24.
For CCn1c2ccccc2c2cc(NC(=O)C3CCN(S(=O)(=O)c4cccs4)CC3)ccc21 the results were CRFR2-BP ag -1, FAS-TE inh 66*, aDG glyco up 1, CRFR2-BP antag 15, PfG6PD inh -7, Cardio protect 5 and FAS-TE inh conf 25.
`Cc1nn(CC(=O)NC2(C#N)CCCCC2)c(C)c1[N+](=O)[O-]` gave CRFR2-BP ag 0, FAS-TE inh -1, aDG glyco up 0, CRFR2-BP antag 12, PfG6PD inh -11 and Cardio protect 1.
Screening CC(C)c1ccc(NC(=O)C(c2ccc3c(c2)OCO3)N2CCCCC2)cc1 (stereo unspecified) returned CRFR2-BP ag 6, FAS-TE inh 29, aDG glyco up 0, CRFR2-BP antag -32, PfG6PD inh 45 and Cardio protect -27.
`CN(CC(=O)Nc1ccc(Cl)cc1)C(=O)C1=COCCO1` gave CRFR2-BP ag 0, FAS-TE inh -4, aDG glyco up 0, CRFR2-BP antag -2, PfG6PD inh -6 and Cardio protect 2.
O=C(c1cnn2c(C(F)F)cc(-c3ccccc3)nc12)N1CCOCC1 was read as CRFR2-BP ag -4, FAS-TE inh -8, aDG glyco up 0, CRFR2-BP antag 20, PfG6PD inh -8 and Cardio protect 4.
For COc1ccc(C2=NN(C(=O)CSc3nc(=O)n4cc(C)ccc4n3)C(c3ccc(C)cc3)C2)cc1 (stereo unspecified) the results were CRFR2-BP ag 0, FAS-TE inh 69*, aDG glyco up 0, CRFR2-BP antag 19, PfG6PD inh 4, Cardio protect -1 and FAS-TE inh conf 40*.
O=C(NC12CC3CC(CC(C3)C1)C2)c1cc([N+](=O)[O-])ccc1Cl was read as CRFR2-BP ag -3, FAS-TE inh 59*, aDG glyco up 0, CRFR2-BP antag 7, PfG6PD inh -18, Cardio protect 6 and FAS-TE inh conf 26.
`CC1=C(C(=O)Nc2nc3ccccc3s2)C(c2ccco2)C(C#N)=C(SCC(=O)NC2CCCCC2)N1` (stereo unspecified) gave CRFR2-BP ag 1, FAS-TE inh 77*, aDG glyco up 2, CRFR2-BP antag 13, PfG6PD inh -7, Cardio protect -10 and FAS-TE inh conf -3.
Cc1ccc(C(C)C)cc1NC(=O)Nc1ccc([N+](=O)[O-])cc1 was read as CRFR2-BP ag 3, FAS-TE inh 40, aDG glyco up 0, CRFR2-BP antag 10, PfG6PD inh 18 and Cardio protect -20.
For CCOC(=O)c1nc(C)sc1-c1ccnn1S(=O)(=O)c1cccc(Cl)c1 the results were CRFR2-BP ag 1, FAS-TE inh 11, aDG glyco up 0, CRFR2-BP antag 23, PfG6PD inh -1 and Cardio protect -1.
Screening COC(=O)C1=C(C(=O)OC)[C@]2([C@H]3CC=CCN[C@@H](Cc4ccccc4)C(=O)N3Cc3ccccc3)C=C[C@H]1O2 returned CRFR2-BP ag 3, FAS-TE inh 54*, aDG glyco up 0, CRFR2-BP antag 7, PfG6PD inh 9, Cardio protect -6 and FAS-TE inh conf 13.
For CC(C)c1ccc(NC(=O)COc2ccc(F)cc2C(=O)c2cnn(-c3ccccc3)c2)cc1 the results were CRFR2-BP ag -2, FAS-TE inh 28, aDG glyco up 0, CRFR2-BP antag -44, PfG6PD inh -17 and Cardio protect -1.
For COC(=O)[C@@]1(C(C)C)N=C(c2cc(OC)c(OC)c(OC)c2)[C@]2(O1)C(=O)N(Cc1ccc(OC)cc1)c1ccc(Br)cc12 the results were FAS-TE inh 53*, aDG glyco up 0 and FAS-TE inh conf 14.
Screening CCCn1c(=O)c(C(=O)NNC(=O)c2ccccc2[N+](=O)[O-])c(O)c2ccccc21 returned FAS-TE inh 7, aDG glyco up 0 and Cardio protect -3.
`CC(=O)c1ccc(NC(=O)c2ccccc2-c2ccccc2C(=O)O)cc1` gave CRFR2-BP ag 1, FAS-TE inh -1, aDG glyco up 0, CRFR2-BP antag 3, PfG6PD inh -7 and Cardio protect -4.
